Experimental data as given in PubChem BioAssay (NCI).
About 83,000 compounds went through this panel and 20% of them were active in at least one assay; those are over-represented in the sample as a whole.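 Values shown are percent growth following 48 h exposure of cells in 96-well plates to a single concentration of compound; below 10 was considered active.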 Active and inactive are the calls of the source.

Each compound was assayed on MCF7 breast (assay: NCI-60 one-dose screen, 48 h (100 = growth as untreated, 0 = no growth, -100 = all killed)). Settings: 10 µM unless noted.
Experimental: Growth inhibition of the MCF7 human tumor cell line is measured as a screen for anti-cancer activity. Cells are grown in 96 well plates and exposed to the test compound for 48 hours. Compounds are tested at a single concentration, which is 10^-5 M for most compounds. The reported endpoint is percent growth (GI% or GIPRCNT), where numbers from 0 - 100% represent growth inhibition, and numbers from -100% - 0 represent cell death. For example, a value of 40 represents 60% growth inhibition. A value of 0 means no net growth occurred over the course of the experiment. A value of -40 indicates 40% of cells at the beginning of the experiment died by the end of the experiment. A value of -100 means all cells are dead at the end of the experiment.
NCI-60 Human Tumor Cell Lines Screen was performed using the standard one-dose NCI protocol, which is described in more detail at https://dtp.cancer.gov/discovery_development/nci-60/default.htm.
Compounds with GIPRCNT values below 10 were considered active. Activity score was based on GIPRCNT using the following formula: […]
Score is 0 for GIPRCNT values of 100 or above, 50 for GIPRCNT values of 0, and 100 for GIPRCNT values of -100.

| SMILES | growth |
| --- | --- |
| CC(C)NC(=O)c1cc(-c2ccc(NC(=O)Nc3ccc(F)c(C(F)(F)F)c3)cc2)nc2cccnc12 | 91.8% (inactive) |
| C#CCN(C)CCCOc1ccc(NC(=O)CCCCCCCCC(=O)NO)cc1Cl | 31.9% (inactive) |
| CC(=O)c1cc(C(=O)N2c3ccccc3Sc3ccccc32)n2c1ccc1ccccc12 | 30.5% (inactive) |
| CC[C@H](CC[C@@H](C)[C@H]1CC[C@H]2[C@@H]3CC(=O)C4=CC(=O)/C(=C/c5ccc([N+](=O)[O-])cc5)C[C@]4(C)[C@H]3CC[C@]12C)C(C)C | 84.8% (inactive) |
| Clc1ccc2[nH]cc(-c3nn4cc(-c5cccnc5)nc4s3)c2c1 | 72.3% (inactive) |
| O=[N+]([O-])c1ccc(NC(=S)NNC(=S)Nc2ccc(F)cc2)cc1 | 82% (inactive) |
| CCOP(=O)(OCC)OC[C@]12CC[C@@H](C)[C@H](C)C1C1=CC[C@@H]3[C@@]4(C)CCCNC(C)(C)[C@@H]4CC[C@@]3(C)[C@]1(C)CC2 (stereo not given in full) | -59.8% (active) |
| CCOC(=O)c1c(NC(=O)c2ccc(C(F)(F)F)cc2)sc2c(CN3CCN(C)CC3)c(O)ccc12 | -79.5% (active) |
| CCOC(=O)c1ccc(NC2=C(Cl)C(=O)c3nc(C)ccc3C2=O)cc1 | -14.5% (active) |
| CCCCCCNC(=O)Oc1ccc(/C(=C(/C)c2ccc(Cl)cc2)c2ccc(OCCN3CCCCCC3)cc2)cc1 | 15.7% (inactive) |
| C/C(=N\NC(N)=S)c1nnn(-c2ccc([N+](=O)[O-])cc2)c1C | 91.9% (inactive) |
| CCCCSC1=C(Cl)CN(c2ccccc2)C1=O | 51.5% (inactive) |
| O=c1[nH][nH]c(-c2ccc(F)cc2)c1-c1nc2ccccc2s1 | 81.2% (inactive) |
| O=C(CSc1nc2ccccc2c(=O)n1-c1ccccc1)Nc1ccc(S(=O)(=O)Nc2nccs2)cc1 | 57.6% (inactive) |
| COC(=O)CNC(=O)c1cccc(-c2cc(=O)c3c(OC)c(OC)c(OC)cc3o2)c1 | 89.2% (inactive) |
| CCOC(=O)c1c(NCC(=O)Nc2cccc([N+](=O)[O-])c2)sc(C(C)=O)c1C | -9.04% (active) |
| COc1ccc(-c2nc(C#N)c(N3CCC(S(=O)(=O)N4CCOCC4)CC3)o2)cc1 | 90.7% (inactive) |
| NC(=O)c1ncn2c(=O)n(CCF)nnc12 | 57.8% (inactive) |
| O=C(/C=C/c1cccc(F)c1)c1cccc(OCCCOc2cccc(C(=O)/C=C/c3cccc(F)c3)c2)c1 | 10.2% (inactive) |
| NS(=O)(=O)c1ccc(Nc2nc(N/N=C/C=C/c3ccccc3)nc(Nc3ccccc3)n2)cc1 | 16% (inactive) |

| SMILES | growth |
| --- | --- |
| COc1cc(C(=O)c2cc(C(C)=O)c3cccc(C)n23)cc(OC)c1OC | 20.3% (inactive) |
| COc1ccc(-c2cc(-c3ccc(N(C)C)cc3)n3c(n2)nc2ccccc23)cc1 | 40.7% (inactive) |
| CCN(CC)c1ccc(/C=N/NC(=O)c2ccc(NS(C)(=O)=O)cc2)cc1 | 9.25% (active) |
| C#C[C@]1(O)CC[C@H]2[C@@H]3CC=C4c5sc(Nc6cccc(F)c6)nc5CC[C@]4(C)[C@H]3CC[C@@]21C | 0.863% (active) |
| CN(C)S(=O)(=O)c1ccc(-c2nc(C(Cl)Cl)nc3cc(-c4ccc(F)cc4)nn23)cc1 | 15% (inactive) |
| NNc1nnc2nc(Nc3ccccc3)nc(Nc3ccc(S(N)(=O)=O)cc3)n12 | 97.8% (inactive) |
| CSc1ccc(/C(=N/N=C(N)N)c2ccc(F)cc2)cc1 | 5.11% (active) |
| Cn1c(SCC(=O)c2ccc(F)cc2)nc2ccccc2c1=O | 72.7% (inactive) |
| CC1=C(C)C(=O)C(Nc2ccc(C)c(C)c2)=C(Br)C1=O | 64.2% (inactive) |
| Cc1[nH]c(C(=O)Nc2ccccc2OCc2cccc(C(=O)NCCN)c2)cc1Cl | 11.3% (inactive) |
| CC(C)(C)c1cc(NC(=O)Nc2ccc(-c3cn4c5c(sc4n3)CCc3cn(CCCN4CCCCC4)cc3-5)cc2)no1 | -79% (active) |
| O=C(/C=C/c1cccc(F)c1)c1cccc(OCCCCOc2cccc(C(=O)/C=C/c3cccc(F)c3)c2)c1 | 54.6% (inactive) |
| CNC(=O)c1cc(-c2ccc(NC(=S)Nc3cccc(C(F)(F)F)c3)cc2)nc2cccnc12 | 80.3% (inactive) |
| Cn1cc(C2=C(c3coc4cc(Br)ccc34)C(=O)NC2=O)c2ccccc21 | 51.2% (inactive) |
| C#CCOc1cccc(-c2nc(N)nc(Nc3ccccc3SSc3ccccc3Nc3nc(N)nc(-c4cccc(OCC#C)c4)n3)n2)c1 | 61.2% (inactive) |
| O=C(CSc1nnc(-c2ccc(Cl)cc2)n1-c1ccccc1)Nc1cccc(F)c1 | 39% (inactive) |
| CN1CCN(Cc2ccc(NC(=O)c3cncc(C#Cc4cnc5ccc(OCC(F)F)nn45)c3)cc2C(F)(F)F)CC1 | -66.6% (active) |
| C#CCOc1cccc(/C(N)=N/C(N)=N/c2nc3ccccc3s2)c1 | 74.2% (inactive) |
| CC1(C)CC[C@]23CC[C@]4(C)[C@H](CC[C@@H]5[C@@]6(C)CC[C@H](NCO)C(C)(C)[C@@H]6CC[C@]54C)[C@H]2[C@H]1OC3 | 1.96% (active) |
| O=C(CCCCCCNC(=O)C(O)(O)C(F)(F)F)Nc1ccc(Cl)cc1 | 17.3% (inactive) |
